Reference: PubChem BioAssay (Tox21)
Inconclusive results are not listed. The source made the active and inactive calls. Calls come from the whole dose curve.

Assay: qHTS assay to identify small molecule agonists of the AP-1 signaling pathway - cell viability counter screen (AID 1159525); note: nearly all actives have a fitted effect of over 55% in size
Settings: ME-180 (cervical carcinoma) AP-1-bla cells viability, ATP luminescence, 5 h; series mostly up to 76.8 µM; viability change, negative = cytotoxic: at the top concentration
From the text: National Center for Advancing Translational Sciences [NCATS]
NIH Chemical Genomics Center [NCGC]
U.S. Environmental Protection Agency [EPA]
National Institutes of Environmental Health Sciences [NIEHS]
National Toxicology Program [NTP]
U.S. Food and Drug Administration [FDA]
Activator protein-1 (AP-1), a transcription factor, plays an important role in tumor genesis by regulating genes involved in cell proliferation, differentiation, apoptosis, and angiogenesis. AP-1 activity is induced by a complex network of signaling pathways that involves extracellular signals, such as growth factors. The AP-1 protein complex formed from c-Fos and c-Jun binding to the AP-1 response element results in transcriptional activation of genes containing such elements within their promoter.
Low molecular weight molecules have been discovered and developed to modulate various components of these signaling pathways, for example, MAP kinase inhibitors. However, many points of pathway modulation remain untested due to the lack of chemical probes making this signaling locus of general interest.
Using a beta-lactamase reporter-gene under control of the AP-1 response element, a cell-based assay [CellSensor(TM) AP-1-bla ME-180 developed by Invitrogen Corp.] was used to measure EGF-induced signaling. The Tox21 10K library compounds were measured for their ability to positively modulate the action of EC50 EGF on reporter gene activity. Compounds were screened in a 15-pt titration series in 1536-well format. The cytotoxicity of the Tox21 compound library against this cell line was tested in parallel by measuring the intra cellular ATP content in the same wells.
Tox21 Assay Protocol Summary:
2500 cells/5uL in Opti-MEM medium containing 0.5% dialyzed FBS, 0.1 mM NEAA, 1 mM sodium pyruvate and 10 mM HEPES was dispensed into 1536-well black wall/clear bottom plates using a Multidrop dispenser and cells were cultured at 37 degrees Celsius overnight. Next day 23 nL of compounds dissolved in DMSO, positive controls or DMSO were delivered to each well using a pin tool. The plates were incubated at 37 degrees Celsius for 5 hours. 1 uL of LiveBLAzerTM B/G FRET substrate (Solution A+B+C+D) was added to each well using a Flying Reagent Dispenser. After incubated at room temperature for 2.5 hours the plates were measured on an EnVision plate reader at Excitation 405nm, Emission1=460nm and Emission 2=530nm. The %Activity was determined from the ratio of 460nm/530nm.
After the plates were read for Beta-Lactamase assay on Envision; 3 ul Cell Titer Glo (Promega) was added to measure the cytotoxicity and the plates were then incubated at RT in dark for 30 min. The luminescence was read on ViewLux (Perkin Elmer, Shelton, CT) using 6 sec exposure. ViewLux data was expressed as relative luminescence units.
For primary data analysis, raw plate reads for each titration point were first normalized relative to […] EGF control (100%) and DMSO only wells (basal, 0%).
For primary data analysis for viability assay, raw plate reads for each titration point were first normalized Tetra n-octyl ammonium bromide control (-100%) and DMSO (control, 100%).
With `COC(=O)c1ccccc1CS(=O)(=O)NC(=O)Nc1nc(OC)cc(OC)n1` the “viability change, negative = cytotoxic” value was 7.02% (inactive). In the case of `CCOP(=S)(OCC)Oc1ccc(Cl)cc1Cl`, the “viability change, negative = cytotoxic” value is reported as -1.94% (inactive). In the case of `C/C=C/CC#N`, the “viability change, negative = cytotoxic” value is reported as 1% (inactive). In the case of `CC(C)(O)C(Cl)(Cl)Cl`, the “viability change, negative = cytotoxic” value is reported as -1.82% [at 35.3 µM] (inactive). For `O=[N+]([O-])c1cccc(CCl)c1`, the “viability change, negative = cytotoxic” value was 1.04% (inactive). In the case of `CCC(=O)c1ccc(Cl)cc1`, the “viability change, negative = cytotoxic” value is reported as 1.86% (inactive). With `CCCN1CCC[C@@H]2Cc3[nH]ncc3C[C@H]21` the “viability change, negative = cytotoxic” value was 4.18% [at 35.3 µM] (inactive). In the case of `O=c1[nH]oc2c1CCNC2`, the “viability change, negative = cytotoxic” value is reported as 0.719% [at 35.3 µM] (inactive). With `CCOC(=O)CC(SP(=S)(OC)OC)C(=O)OCC` (stereo not given) the Potency was “inactive”. With `N[C@@H](Cc1ccc(Oc2cc(I)c(O)c(I)c2)c(I)c1)C(=O)O` the “viability change, negative = cytotoxic” value was 5.81% [at 35.3 µM] (inactive). With `CN(C)C1CCCCC1` the “viability change, negative = cytotoxic” value was 2.18% (inactive). With `[O-][Br+2]([O-])O` the “viability change, negative = cytotoxic” value was 2.45% [at 35.3 µM] (inactive). With `ClCCN1CCCC1` the “viability change, negative = cytotoxic” value was 7.54% [at 35.3 µM] (inactive). With `CCc1ccc(C2CCNCC2)cc1` the “viability change, negative = cytotoxic” value was -3.59% [at 35.3 µM] (inactive). In the case of `CC(C)(C)NC[C@H](O)c1ccc(O)cc1Cl`, the “viability change, negative = cytotoxic” value is reported as 10.4% [at 35.3 µM] (inactive). For `CC[C@@H](CO)NC(=O)[C@@H]1C=C2c3cccc4[nH]cc(c34)C[C@H]2N(C)C1`, the “viability change, negative = cytotoxic” value was -3.99% [at 35.3 µM] (inactive). In the case of `CCN(CC)CCOC(=O)C(O)(c1ccccc1)c1ccccc1`, the “viability change, negative = cytotoxic” value is reported as -0.155% [at 35.3 µM] (inactive). For `CCC(C)(C#N)N=NC(C)(C#N)CC` (stereo not given), the “viability change, negative = cytotoxic” value was -5.27% (inactive). In the case of `O=C(CCl)NCO`, the “viability change, negative = cytotoxic” value is reported as -10.6% (inactive). With `COP(=O)(O)OC` the “viability change, negative = cytotoxic” value was -3.68% (inactive). For `S=C=S`, the “viability change, negative = cytotoxic” value was 1.58% (inactive). With `CCC1(c2ccccc2)C(=O)N(COC)C(=O)N(COC)C1=O` the “viability change, negative = cytotoxic” value was -6.52% [at 35.3 µM] (inactive). In the case of `CCCCCCC(=O)CCCCCC/C=C/C[C@@H](O)[C@H](O)[C@@](N)(CO)C(=O)O`, the viability change, negative = cytotoxic is reported as -3.45% [at 15.8 µM] (inactive). For `COc1ccccc1OC`, the “viability change, negative = cytotoxic” value was 3.58% (inactive). For `CN=CNc1ccc(C)cc1C`, the “viability change, negative = cytotoxic” value was 3.45% (inactive). In the case of `NCCOS(=O)(=O)O`, the “viability change, negative = cytotoxic” value is reported as 8.07% (inactive). In the case of `CCOC(=O)c1ncn2c1CN(C)C(=O)c1c(I)cccc1-2`, the “viability change, negative = cytotoxic” value is reported as 2.85% [at 35.3 µM] (inactive). In the case of `ClCC1CO1` (stereo not given), the “viability change, negative = cytotoxic” value is reported as 0.782% (inactive). In the case of `Nc1c(Cl)c(F)nc(OCC(=O)O)c1Cl`, the “viability change, negative = cytotoxic” value is reported as 0.856% (inactive). In the case of `OP(O)c1ccccc1`, the “viability change, negative = cytotoxic” value is reported as 1.64% (inactive). With `O=C(O)C(Cl)Br` (stereo not given) the “viability change, negative = cytotoxic” value was -3.47% (inactive). With `O=CCCl` the “viability change, negative = cytotoxic” value was -6.6% (inactive). In the case of `CCNc1nc(Cl)nc(NC(C)(C)C)n1`, the “viability change, negative = cytotoxic” value is reported as 7.33% (inactive). In the case of `O=S1(=O)OCCO1`, the “viability change, negative = cytotoxic” value is reported as -1.74% (inactive). For `CS(=O)(=O)c1ccc(C(=O)C2C(=O)CCCC2=O)c(Cl)c1COCC(F)(F)F`, the “viability change, negative = cytotoxic” value was 2.84% (inactive). For `CCCC[N+](=O)[O-]`, the “viability change, negative = cytotoxic” value was 3.4% (inactive). With `C=CC=O` the “viability change, negative = cytotoxic” value was -1.19% (inactive). For `COC[C@@H](NC(C)=O)C(=O)NCc1ccccc1`, the “viability change, negative = cytotoxic” value was -6.42% [at 35.3 µM] (inactive). With `Cc1ccc(S(=O)(=O)N[C@@H](CCCCN)C(=O)CCl)cc1` the “viability change, negative = cytotoxic” value was 14.2% [at 35.3 µM] (inactive). For `O=C(Cl)c1ccccc1`, the “viability change, negative = cytotoxic” value was -16.9% (inactive).
